Records with an inconclusive call do not appear. A call without a number means that no potency is given here. The source made the active and inactive calls. Calls come from the whole dose curve; as a rule, active = well fitted curve in the direction sought with a large enough effect in the repeat runs; inconclusive = weak or mixed curves; inactive = no such curve, though single readings can be large; an effect the other way counts as inactive or inconclusive.
What was measured:
[1] = molecular target: Cytochrome P450 2C19 (Homo sapiens) (UniProt P33261); test: Cytochrome P450 Family 2 Subfamily C Member 19 (CYP2C19) small molecule antagonists: luciferase reporter qHTS assay (AID 1671197); note: nearly all actives have a fitted effect of over 65% in size
Method in brief: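 Inhibition of CYP2C19 was scored from loss of luminescence in a P450-Glo proluciferin substrate assay, NADPH-started and run 1 h at 37C, with ketoconazole as positive control.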

[2] = molecular target: Cytochrome P450 1A2 (Homo sapiens) (UniProt P05177); test: Cytochrome P450 Family 1 Subfamily A Member 2 (CYP1A2) small molecule antagonists: luciferase reporter qHTS assay (AID 1671199); note: nearly all actives have a fitted effect of over 50% in size
Method in brief: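 Steps: enzyme-substrate mix dispensed; test compounds and furafylline control pinned in; 10 min room temperature; NADPH regeneration solution added, 1 h; reaction stopped with luciferin detection reagent; luminescence read after 20 min.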

[3] = molecular target: Cytochrome P450 3A4 (Homo sapiens) (UniProt P08684); test: Cytochrome P450 Family 3 Subfamily A Member 4 (CYP3A4) small molecule antagonists: luciferase reporter qHTS assay (AID 1671201); note: nearly all actives have a fitted effect of over 50% in size
Method in brief: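 Recombinant human CYP3A4 converts a proluciferin substrate to luciferin over 1 h at room temperature after NADPH regeneration solution is added (compound preincubated 10 min); detection reagent stops reaction, luminescence read 20 min later as relative units.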

[4] = molecular target: Cytochrome P450 2C9 (Homo sapiens) (UniProt P11712); test: Cytochrome P450 Family 2 Subfamily C Member 9 (CYP2C9) small molecule antagonists: luciferase reporter qHTS assay (AID 1671198); note: nearly all actives have a fitted effect of over 50% in size
Method in brief: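 Enzyme-substrate mix preincubated with compound 10 min at room temperature; reaction started with NADPH regeneration solution, 1 h 37C. Luminescent luciferin product read after 20 min detection reagent.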

[5] = molecular target: Voltage-gated inwardly rectifying potassium channel KCNH2 (Homo sapiens) (UniProt Q12809); test: Human Ether-a-go-go-Related Gene (hERG) channel small molecule antagonists: fluorescence cell-based qHTS assay (AID 1671200); note: nearly all actives have a fitted effect of over 50% in size
Method in brief: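 Thallium flux as potassium surrogate: FluxOR II dye loaded 1 h at room temperature into hERG-expressing U2OS cells, then stimulus buffer added after 10 min. Kinetic 480 nm excitation/540 nm emission read, 2 min.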
Potency is the fitted concentration of half-maximal effect.

Chain of Cytochrome P450 1A2 (Homo sapiens) (P05177 whole entry, looked up): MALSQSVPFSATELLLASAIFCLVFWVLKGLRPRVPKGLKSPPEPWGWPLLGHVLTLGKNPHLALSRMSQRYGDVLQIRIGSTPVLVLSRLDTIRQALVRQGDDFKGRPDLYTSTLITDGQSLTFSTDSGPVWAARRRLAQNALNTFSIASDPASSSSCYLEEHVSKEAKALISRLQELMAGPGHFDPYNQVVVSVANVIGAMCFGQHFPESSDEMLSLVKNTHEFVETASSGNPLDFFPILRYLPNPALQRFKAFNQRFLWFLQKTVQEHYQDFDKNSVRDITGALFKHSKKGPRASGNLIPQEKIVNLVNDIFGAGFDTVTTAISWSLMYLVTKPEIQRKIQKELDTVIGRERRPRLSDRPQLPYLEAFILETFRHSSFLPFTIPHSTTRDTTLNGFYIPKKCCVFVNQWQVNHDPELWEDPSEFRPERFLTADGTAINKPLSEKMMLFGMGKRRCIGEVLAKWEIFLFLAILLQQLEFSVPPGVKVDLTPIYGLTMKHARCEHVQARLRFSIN
Chain of Cytochrome P450 2C19 (Homo sapiens) (P33261 whole entry, looked up): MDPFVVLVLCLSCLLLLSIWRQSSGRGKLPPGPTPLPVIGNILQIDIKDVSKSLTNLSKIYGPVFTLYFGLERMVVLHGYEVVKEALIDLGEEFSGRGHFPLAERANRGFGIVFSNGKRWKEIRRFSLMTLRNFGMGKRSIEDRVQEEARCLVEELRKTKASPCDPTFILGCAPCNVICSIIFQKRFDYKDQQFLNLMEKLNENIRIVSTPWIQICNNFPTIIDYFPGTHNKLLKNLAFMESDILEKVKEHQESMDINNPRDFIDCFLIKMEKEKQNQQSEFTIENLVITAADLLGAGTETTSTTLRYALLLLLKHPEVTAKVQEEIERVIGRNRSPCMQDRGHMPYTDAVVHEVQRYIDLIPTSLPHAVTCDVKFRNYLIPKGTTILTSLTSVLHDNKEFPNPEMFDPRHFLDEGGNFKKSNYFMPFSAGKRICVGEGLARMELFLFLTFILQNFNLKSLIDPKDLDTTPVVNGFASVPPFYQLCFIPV
Chain of Cytochrome P450 2C9 (Homo sapiens) (P11712 whole entry, looked up): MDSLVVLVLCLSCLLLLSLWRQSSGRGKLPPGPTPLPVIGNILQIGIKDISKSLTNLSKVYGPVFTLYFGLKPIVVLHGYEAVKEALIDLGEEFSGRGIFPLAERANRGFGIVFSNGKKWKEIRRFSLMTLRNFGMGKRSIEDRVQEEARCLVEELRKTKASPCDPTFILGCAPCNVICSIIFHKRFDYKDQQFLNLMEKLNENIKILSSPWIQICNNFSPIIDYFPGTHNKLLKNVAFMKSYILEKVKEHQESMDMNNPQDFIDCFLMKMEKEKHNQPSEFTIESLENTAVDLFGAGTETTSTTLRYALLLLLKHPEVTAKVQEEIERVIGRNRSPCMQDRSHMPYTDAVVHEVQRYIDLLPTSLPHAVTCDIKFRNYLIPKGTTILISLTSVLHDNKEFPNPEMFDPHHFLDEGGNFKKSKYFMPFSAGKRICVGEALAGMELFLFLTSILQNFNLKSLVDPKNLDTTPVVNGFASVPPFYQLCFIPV
Chain of Voltage-gated inwardly rectifying potassium channel KCNH2 (Homo sapiens) (Q12809 whole entry, looked up): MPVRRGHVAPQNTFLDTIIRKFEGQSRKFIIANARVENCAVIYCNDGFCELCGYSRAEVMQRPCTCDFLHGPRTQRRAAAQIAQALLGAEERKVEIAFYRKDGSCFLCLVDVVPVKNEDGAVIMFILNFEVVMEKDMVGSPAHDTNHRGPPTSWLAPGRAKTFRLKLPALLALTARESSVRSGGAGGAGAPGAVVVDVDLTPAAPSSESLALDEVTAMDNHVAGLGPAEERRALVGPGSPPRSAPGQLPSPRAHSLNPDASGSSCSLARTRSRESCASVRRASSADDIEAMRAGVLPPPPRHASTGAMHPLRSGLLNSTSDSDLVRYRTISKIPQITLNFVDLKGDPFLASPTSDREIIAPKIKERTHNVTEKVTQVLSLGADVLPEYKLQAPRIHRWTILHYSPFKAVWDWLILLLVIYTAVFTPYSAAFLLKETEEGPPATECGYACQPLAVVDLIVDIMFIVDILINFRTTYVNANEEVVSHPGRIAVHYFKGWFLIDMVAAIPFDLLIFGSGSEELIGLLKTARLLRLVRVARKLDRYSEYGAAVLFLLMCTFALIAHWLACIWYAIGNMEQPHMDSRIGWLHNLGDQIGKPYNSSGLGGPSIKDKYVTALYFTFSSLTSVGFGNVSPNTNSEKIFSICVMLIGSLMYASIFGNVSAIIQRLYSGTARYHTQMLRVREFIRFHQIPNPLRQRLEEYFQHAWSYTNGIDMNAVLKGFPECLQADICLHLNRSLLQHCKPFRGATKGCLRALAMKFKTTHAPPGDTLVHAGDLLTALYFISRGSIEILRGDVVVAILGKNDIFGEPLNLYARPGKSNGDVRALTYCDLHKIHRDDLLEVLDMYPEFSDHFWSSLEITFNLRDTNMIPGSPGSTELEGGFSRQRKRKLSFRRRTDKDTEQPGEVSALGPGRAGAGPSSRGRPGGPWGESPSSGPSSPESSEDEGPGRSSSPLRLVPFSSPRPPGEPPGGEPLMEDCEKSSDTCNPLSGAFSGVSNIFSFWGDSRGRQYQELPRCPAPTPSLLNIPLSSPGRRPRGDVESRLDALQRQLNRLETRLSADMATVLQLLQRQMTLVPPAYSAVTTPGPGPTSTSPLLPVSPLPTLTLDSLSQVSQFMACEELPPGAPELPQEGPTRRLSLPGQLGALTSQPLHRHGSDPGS
Chain of Cytochrome P450 3A4 (Homo sapiens) (P08684 whole entry, looked up): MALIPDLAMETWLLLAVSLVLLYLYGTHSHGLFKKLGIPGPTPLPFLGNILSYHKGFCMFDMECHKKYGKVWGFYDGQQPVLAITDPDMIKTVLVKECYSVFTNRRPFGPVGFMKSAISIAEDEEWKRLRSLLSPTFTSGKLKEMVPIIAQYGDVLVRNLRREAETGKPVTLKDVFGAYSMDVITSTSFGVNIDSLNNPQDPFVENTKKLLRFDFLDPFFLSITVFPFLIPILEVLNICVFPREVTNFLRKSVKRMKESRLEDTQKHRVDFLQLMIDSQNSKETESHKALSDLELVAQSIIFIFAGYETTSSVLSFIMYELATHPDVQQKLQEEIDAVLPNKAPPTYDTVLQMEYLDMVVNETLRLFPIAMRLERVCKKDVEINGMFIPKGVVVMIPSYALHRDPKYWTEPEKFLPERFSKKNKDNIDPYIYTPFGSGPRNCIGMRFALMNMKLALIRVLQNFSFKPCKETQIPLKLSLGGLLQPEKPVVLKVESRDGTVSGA

Row | SMILES | Potency [1] | Potency [2] | Potency [3] | Potency [4] | Potency [5]
1 | Cc1ccc(C(C)OC(=O)C2(C)CCC(C(=O)O)C2(C)C)cc1 (stereo unspecified) | inactive | inactive | inactive |  | 
2 | Nc1ccc(S(=O)(=O)Nc2ccccc2)cc1 |  | inactive |  | inactive | inactive
3 | Clc1ccc(Cn2c(CN3CCCC3)nc3ccccc32)cc1 |  | 18.2 µM (active) |  | 15.5 µM (active) | 1.34 µM (active)
4 | CCOC(=O)C(=O)CCc1ccccc1 | 8.71 µM (active) | inactive | inactive |  | inactive
5 | c1ccc(C(O[C@H]2CCCN(CCc3ccc4c(c3)OCO4)C2)c2ccccc2)cc1 |  | 30.9 µM (active) |  | 15.5 µM (active) | 0.535 µM (active)
6 | O=C(O)c1ccc(-n2nc(-c3ccccc3O)nc2-c2ccccc2O)cc1 | inactive | inactive | inactive |  | 
7 | CCC(C)c1cc(C(C)(C)C)c(O)c(C(C)(C)C)c1 (stereo unspecified) | inactive | 62.1 µM (active) | 19.6 µM (active) |  | 
8 | CN(C)CCOC(c1ccccc1)c1ccc(Br)cc1 (stereo unspecified) | 13.8 µM (active) | 17.4 µM (active) | inactive |  | 3.38 µM (active)
9 | CC[N+](C)(CC)CCOC(=O)C(O)(c1ccccc1)C1CCCCC1 (stereo unspecified) |  | inactive |  | inactive | inactive
10 | Nc1cccc([N+](=O)[O-])c1 | 69.5 µM (active) | 39.1 µM (active) | inactive |  | inactive
11 | S=C([S-])NCCNC(=S)[S-].[Mn+2] |  | 25.2 µM (active) |  | 11.2 µM (active) | 
12 | CCCCCCc1ccc(-c2ccc(C#N)cc2)cc1 | 44 µM (active) | 31.2 µM (active) | inactive |  | 
13 | CCCCNc1ccc(C(=O)OCCOCCOCCOCCOCCOCCOCCOCCOCCOC)cc1 |  | inactive |  | 12.3 µM (active) | inactive
